SENP7 inh – blocks the human protease SENP7. Q9BQF6. recombinant SENP7, Z-RLRGG-aminoluciferin luminescence, 40 min. inhibition, % at 5 µM. actives 1.5% (n = 330,000). AID 434973;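 active means inhibition above about 50% at the single test dose, limit read from the data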;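 further: plate controls were DMSO with enzyme for no effect and no enzyme buffer wells for full effect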
Target sequence (Q9BQF6 706-1050 limits assumed): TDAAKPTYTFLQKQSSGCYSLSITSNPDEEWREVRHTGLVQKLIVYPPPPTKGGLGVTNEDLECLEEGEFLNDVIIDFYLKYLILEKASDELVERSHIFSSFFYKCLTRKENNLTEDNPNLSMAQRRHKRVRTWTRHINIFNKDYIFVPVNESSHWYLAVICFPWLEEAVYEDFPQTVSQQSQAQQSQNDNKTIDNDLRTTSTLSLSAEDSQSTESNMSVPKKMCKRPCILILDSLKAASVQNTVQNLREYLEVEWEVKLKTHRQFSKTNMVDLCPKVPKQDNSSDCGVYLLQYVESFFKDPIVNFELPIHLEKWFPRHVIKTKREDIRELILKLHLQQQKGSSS
C8 TRAIL sens – caspase-8 TRAIL sensitization; AID 624354; actives 1% (n = 360,000); NB7+C8 cells + TRAIL, ATPlite viability luminescence; inhibition (viability loss, TRAIL sensitization), % at 10 µM;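 active means compounds causing at least 50% loss of cell viability in the single-dose screen, relative to plate controls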
SENP6 inh – inhibitors of human SENP6 protease. inhibition, % at 10 µM. actives 1.8% (n = 330,000). Recombinant SENP6 catalytic domain, aminoluciferin luminescence. Q9GZR1;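 active means inhibition above about 50% at the single tested dose, limit read from the data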;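 further: plate controls were DMSO wells with enzyme for no effect and DMSO wells lacking enzyme for full effect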
PPC-1+TRAIL kill – PPC-1 cancer cell killing with TRAIL present; cell killing (% activity), % at 4 µM or 5 µM; PPC-1 cells + TRAIL, ATPLite viability luminescence; actives 0.41% (n = 220,000);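 active means cell killing above 50% in the first pass at 4 µM, then a duplicate retest at 5 µM averaging 50% or more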;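 further: plate controls were cells with TRAIL plus DMSO for no effect and medium-only wells lacking cells for full effect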
SENP8 block-1 – SENP8 protease inhibition; purified SENP8, Z-RLRGG-aminoluciferin cleavage, luminescence; Q96LD8; actives 1.2% (n = 330,000); inhibition, % at 10 µM; in the data active means inhibition above about 50%
SENP8 block-2 – blocks human SENP8 cleavage of Nedd8 substrate; actives 0.64% (n = 360,000); Q96LD8; recombinant SENP8, Nedd8 substrate fluorescence; inhibition, % at 20 µM; AID 602440; in the data active means inhibition mostly above about 40%, no sharp cut-off; inactive means mostly below about 27%
SENP8 conf – human SENP8 inhibition, confirmed. shares compounds with SENP7 inh. Recombinant SENP8, Z-RLRGG-aminoluciferin luminescence, 60 min. inhibition, % at 12.5 µM. actives 40% (n = 6,200). AID 488912;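 active means mean inhibition across replicates above about 50%, limit read from the data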
SENP6 conf – confirmation of human SENP6 protease inhibitors; shares compounds with SENP7 inh; recombinant SENP6, Z-RLRGG-aminoluciferin luminescence; inhibition, % at 12.5 µM; actives 58% (n = 6,200); AID 488915
SENP7 conf – confirmation of human SENP7 protease inhibitors | inhibition, % at 12.5 µM | actives 69% (n = 6,200) | recombinant SENP7, Z-RLRGG-aminoluciferin luminescence, 40 min | AID 488917 | shares compounds with SENP7 inh
Casp3 select – inhibits human caspase-3 in SENP selectivity test; shares compounds with SENP7 inh; purified caspase-3, Z-DEVD-aminoluciferin luminescence, 60 min; inhibition, % at 12.5 µM; actives 60% (n = 6,200);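 active means mean inhibition above about 50%, limit read from the data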;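 further: plate controls were enzyme with DMSO for no effect and wells without caspase-3 for full effect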
Target sequence (P42574 28-227 limits assumed): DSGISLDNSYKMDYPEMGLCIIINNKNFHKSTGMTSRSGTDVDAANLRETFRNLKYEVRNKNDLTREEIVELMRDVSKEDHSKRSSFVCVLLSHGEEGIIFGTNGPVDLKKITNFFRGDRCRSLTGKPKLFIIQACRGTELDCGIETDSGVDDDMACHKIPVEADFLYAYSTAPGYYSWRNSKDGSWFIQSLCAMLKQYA
Luc interf – counter-screen for SENP inhibitors: luminescence interference | inhibition, % at 12.5 µM | shares compounds with SENP7 inh | actives 39% (n = 6,200) | Pre-incubated SENP8/Z-RLRGG-aminoluciferin, luciferase luminescence interference;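 active means mean inhibition above about 50% when retested at one dose, limit read from the data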;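 further: plate controls were DMSO wells with completed reaction for no effect and substrate without enzyme for full effect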
Starred values were filed as active, the others as inactive. Compounds with a hit are over-represented: about 3% of the library has one in this group of screens.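 How the source made its calls, unless noted: active means mean inhibition above about 50% in the one-dose retest (limit read from the data); inactive means the rest.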

Results for COc1ccc(C(=O)c2coc3ccc(OC(C)=O)cc23)cc1 ?
SENP7 inh: 34.2; C8 TRAIL sens: 6.1; SENP6 inh: 49.5; SENP8 block-1: 59.5*; SENP8 block-2: 19.4; SENP8 conf: 58.0*; SENP6 conf: 55.0*; SENP7 conf: 66.1*; Casp3 select: 50.4*; Luc interf: 25.1

How did CS(=O)(=O)Cc1ccc(C(=O)Nc2cccc(-c3nc4ccccc4[nH]3)c2)cc1 do in these assays?
SENP7 inh: 66.9*; C8 TRAIL sens: 22.2; SENP6 inh: 78.5*; SENP8 block-1: 50.4*; SENP8 block-2: 5.2; SENP8 conf: 59.2*; SENP6 conf: 56.7*; SENP7 conf: 81.4*; Casp3 select: 62.2*; Luc interf: 22.6

What do the screens show for `CC(C)Oc1ccc2c(=O)c(-c3ccccc3)coc2c1`?
SENP7 inh: 70.7*; C8 TRAIL sens: 21.4; SENP6 inh: 68.4*; PPC-1+TRAIL kill: 37.4; SENP8 block-1: 60.9*; SENP8 block-2: 1.4; SENP8 conf: 6.9; SENP6 conf: 25.2; SENP7 conf: 51.6*; Casp3 select: 36.0; Luc interf: 13.4

What do the screens show for `Brc1ccc(N=NNc2ccccc2)cc1`?
SENP7 inh: 20.4; C8 TRAIL sens: -3.5; SENP6 inh: 51.2*; SENP8 block-1: 12.0; SENP8 block-2: 37.8; SENP8 conf: 67.8*; SENP6 conf: 74.4*; SENP7 conf: 88.5*; Casp3 select: 28.5; Luc interf: 46.5

How did Cc1ccc(C)c(NC(=O)c2cnn3ccccc23)c1 do in these assays?
SENP7 inh: 0.9; C8 TRAIL sens: 18.9; SENP6 inh: -3.4; PPC-1+TRAIL kill: 18.5; SENP8 block-1: -1.8; SENP8 block-2: -1.2

What do the screens show for `CC(=O)Nc1sc2c(c1C#N)CCCC2`?
SENP7 inh: -6.5; C8 TRAIL sens: 1.3; SENP6 inh: 4.0; PPC-1+TRAIL kill: 4.9; SENP8 block-1: -4.5; SENP8 block-2: 10.1

How did COc1ccc(-c2nn(-c3ccccc3)cc2CNC[C@H]2O[C@@H](n3cnc(C(N)=O)n3)[C@H](O)[C@@H]2O)cc1 do in these assays?
C8 TRAIL sens: -3.2; SENP8 block-2: 15.5

Results for CC(C)CN1C(=O)c2ccc(C(=O)Nc3ccccc3C(=O)O)cc2C1=O ?
SENP7 inh: 43.3; C8 TRAIL sens: 16.3; SENP6 inh: 87.2*; SENP8 block-1: 82.2*; SENP8 block-2: 22.3; SENP8 conf: 87.5*; SENP6 conf: 87.8*; SENP7 conf: 98.1*; Casp3 select: 88.1*; Luc interf: 88.9*

What do the screens show for `O=C(Nc1ccc2ccccc2n1)C1CCCCC1`?
SENP7 inh: 73.6*; C8 TRAIL sens: 4.4; SENP6 inh: 59.7*; PPC-1+TRAIL kill: 19.2; SENP8 block-1: 48.5; SENP8 block-2: 13.7; SENP8 conf: 61.4*; SENP6 conf: 58.5*; SENP7 conf: 88.4*; Casp3 select: 74.1*; Luc interf: 67.9*

How did Cc1ccc(S(=O)(=O)CCSc2cccc(C(=O)Nc3ccccc3C(=O)O)c2)cc1 do in these assays?
SENP7 inh: -1.8; C8 TRAIL sens: 7.1; SENP6 inh: 87.9*; PPC-1+TRAIL kill: 11.7; SENP8 block-1: 65.0*; SENP8 block-2: 8.1; SENP8 conf: -19.8; SENP6 conf: 75.7*; SENP7 conf: 92.3*; Casp3 select: 59.6*; Luc interf: 84.6*

Results for Cc1cccc(OCc2nnc(SCC(=O)NCc3ccc4c(c3)OCO4)o2)c1 ?
C8 TRAIL sens: -6.4; SENP8 block-2: 7.9

How did CCC(=O)NC(c1ccc(C)cc1)c1ccc2cccnc2c1O (stereo unspecified) do in these assays?
SENP7 inh: 4.9; C8 TRAIL sens: 23.0; SENP6 inh: -6.2; SENP8 block-1: 5.4; SENP8 block-2: 5.9

Results for COc1cccc(CSc2nc3ccccc3[nH]2)c1 ?
SENP7 inh: 80.6*; C8 TRAIL sens: 31.0; SENP6 inh: 63.7*; PPC-1+TRAIL kill: 35.2; SENP8 block-1: 77.3*; SENP8 block-2: 4.6; SENP8 conf: 0.1; SENP6 conf: 79.4*; SENP7 conf: 95.3*; Casp3 select: 80.3*; Luc interf: 82.5*

What do the screens show for `NS(=O)(=O)c1cccc(NC(=O)CSc2nnc(C3CC3)n2-c2ccccc2)c1`?
SENP7 inh: -1.7; C8 TRAIL sens: 4.3; SENP6 inh: -4.5; SENP8 block-1: -0.3; SENP8 block-2: 13.7

Results for Cc1ccc(NC(=O)Cc2noc3ccccc23)cc1 ?
SENP7 inh: 44.2; C8 TRAIL sens: 3.5; SENP6 inh: 50.9*; PPC-1+TRAIL kill: -6.0; SENP8 block-1: 23.6; SENP8 block-2: 3.2; SENP8 conf: 47.3; SENP6 conf: 47.0; SENP7 conf: 73.7*; Casp3 select: 61.2*; Luc interf: 16.8

How did CCCN(CCC)CCNC(=O)C1(O)c2ccccc2NC(=O)N1c1cccc(OC)c1 (stereo unspecified) do in these assays?
SENP7 inh: -0.8; C8 TRAIL sens: -11.2; SENP6 inh: 0.2; SENP8 block-1: -4.8; SENP8 block-2: 18.9

Results for COc1ccc2occ(C(=O)c3ccc(N)cc3)c2c1 ?
SENP7 inh: 52.8*; C8 TRAIL sens: 9.1; SENP6 inh: 40.4; SENP8 block-1: 47.6; SENP8 block-2: -38.0; SENP8 conf: 54.8*; SENP6 conf: 54.4*; SENP7 conf: 82.4*; Casp3 select: 44.5; Luc interf: 64.7*

How did O=[N+]([O-])c1ccc2nc(-c3ccccc3)oc2c1 do in these assays?
SENP7 inh: 71.1*; C8 TRAIL sens: -10.6; SENP6 inh: 77.5*; PPC-1+TRAIL kill: 7.9; SENP8 block-1: 63.4*; SENP8 block-2: 19.0; SENP8 conf: 54.3*; SENP6 conf: 58.8*; SENP7 conf: 78.3*; Casp3 select: 70.2*; Luc interf: 22.1

How did CCCOc1ccc(C=Nc2ccc(OC)c(S(=O)(=O)N3CCOCC3)c2)c(O)c1 do in these assays?
SENP7 inh: 6.3; C8 TRAIL sens: 15.3; SENP6 inh: 0.2; SENP8 block-1: 6.5; SENP8 block-2: -21.3

What do the screens show for `O=C(O)CCN1C(=O)/C(=C\c2cccc(OCc3ccccc3)c2)SC1=S`?
SENP7 inh: 36.6; C8 TRAIL sens: -5.3; SENP6 inh: 95.6*; SENP8 block-1: 96.4*; SENP8 block-2: 12.5; SENP8 conf: 4.1; SENP6 conf: 6.4; SENP7 conf: 0.5; Casp3 select: -2.0; Luc interf: 3.5

Results for CC(C)NC(=O)C1(C)CN(S(C)(=O)=O)CC(=O)N1CCc1ccccc1 (stereo unspecified) ?
C8 TRAIL sens: 1.8; SENP8 block-2: 3.4
